Data on 40 compounds can be found in PubChem BioAssay.

Calls of active or inactive are those of the source. The rule behind the calls is not given here.

Pantothenate synthetase (Mycobacterium tuberculosis (strain ATCC 25618 / H37Rv)), sequence (P9WIL5 whole entry, looked up): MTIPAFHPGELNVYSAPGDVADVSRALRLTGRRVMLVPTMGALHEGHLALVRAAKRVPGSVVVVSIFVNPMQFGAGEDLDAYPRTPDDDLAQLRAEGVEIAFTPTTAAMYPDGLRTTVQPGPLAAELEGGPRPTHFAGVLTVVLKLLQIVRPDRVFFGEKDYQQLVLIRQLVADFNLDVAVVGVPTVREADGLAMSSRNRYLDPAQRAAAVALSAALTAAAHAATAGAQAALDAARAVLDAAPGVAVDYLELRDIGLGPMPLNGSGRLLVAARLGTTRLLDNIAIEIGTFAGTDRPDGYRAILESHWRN

This assay has as its target Pantothenate synthetase (Mycobacterium tuberculosis (strain ATCC 25618 / H37Rv)) (UniProt P9WIL5). The experiment in a line: Recombinant Mtb pantothenate synthetase (PanC) inhibitors, coupled enzyme, confirmatory (AID 375).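 Note: 0% = full reaction with vehicle and 100% = no enzyme background.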 The settings on record: coupled enzyme assay; at 10 µM, active compounds read high.
For `Cc1ccc(S(=O)(=O)N(C)Cc2cc3ccccc3[nH]c2=O)cc1`, the inhibition (commonly the change of the read-out against control, counted positive when it falls) was 0% (inactive).

Take `O=S(=O)(NCc1ccccc1)c1ccc2c(c1)OCCO2`: the inhibition is 0% (inactive).

As to `CC(=O)c1c(C)[nH]c(C(=O)OCc2nnc(-c3ccccc3)o2)c1C`, the inhibition was 0% (inactive).

As to `O=C(NCC1CCCO1)c1cccc(N2CCCC2=O)c1` (stereo not given), the inhibition is 0% (inactive).

As to `CCOc1ccccc1-c1nc(-c2ccc(C)nc2OC)no1`, the inhibition is 3% (inactive).

`CC(C)(C)NC(=O)Cn1c(=O)oc2ccc(Cl)cc21`: the inhibition was 0% (inactive).

Consider `Nc1ncnc2c1ncn2[C@@H]1O[C@H](CO)[C@@H](O)[C@H]1O`, for which the inhibition was 0% (inactive).

`O=C(Cn1cccc1C(=O)c1ccccc1)NCCN1CCOCC1`: the inhibition is 0% (inactive).

Consider `COc1cc2c(cc1OC)-c1nnc(-c3cccs3)n1C(C)(C)C2`, for which the inhibition was 0% (inactive).

For the compound `Cn1c(=O)c2c(nc(Br)n2CCSc2nnnn2-c2ccccc2)n(C)c1=O`, the inhibition was 0% (inactive).

On to `CN(C)S(=O)(=O)c1ccc(S(=O)(=O)N(Cc2ccco2)Cc2ccccc2Cl)cc1`, for which the inhibition was 3% (inactive).

On to `Cc1ccc(OCCC(=O)OCC(=O)C(C)(C)C)cc1`, for which the inhibition is 8% (inactive).

`O=S(=O)(c1cccc2cnccc12)N1CCCNCC1`: the inhibition is 3% (inactive).

For the compound `O=C(NC1CC1)C1CCN(c2ccc(S(=O)(=O)N3CCOCC3)cc2)CC1`, the inhibition was 0% (inactive).

Take `O=C(CN1CCN(c2ncccn2)CC1)Nc1ccccc1-n1cccc1`: the inhibition was 0% (inactive).

`COc1ccccc1N1CCN(C(=O)c2ccc(CS(=O)(=O)c3ccccc3OC)o2)CC1`: the inhibition was 8% (inactive).

Turning to `CCN1CCN(CCCNC(=O)C2c3ccccc3C(=O)N(C)C2c2ccc(OC)cc2)CC1` (stereo not given), the inhibition was 0% (inactive).

For `CCc1cc(-c2[nH]ncc2-c2ccc3c(c2)OCO3)c(O)cc1O`, the inhibition is 0% (inactive).

Take `CCOC(=O)N1CCN(C(=O)c2cn(CC)c3cc(N4CCN(C)CC4)c(F)cc3c2=O)CC1`: the inhibition is 0% (inactive).

For `O=c1[nH]c2ccccc2nc1NCCN1CCOCC1`, the inhibition is 1% (inactive).

Take `CC(=O)N1CCN(Cc2ccc(Br)s2)CC1`: the inhibition was 0% (inactive).

For the compound `COC(=O)c1cnn2c(C(F)(F)F)cc(-c3ccco3)nc12`, the inhibition was 0% (inactive).

With `O=C(O)CCCC(=O)NCCc1ccncc1`, the inhibition was 0% (inactive).

`CC(NC(=O)c1ccc(F)cc1)C(c1cccs1)N1CCN(C)CC1` (stereo not given): the inhibition is 3% (inactive).

As for `Cc1cc(C)n(-c2nnc(C)n2/N=C/c2ccco2)n1`, the inhibition was 1% (inactive).

Consider `COC(=O)c1c(N)sc(C(=O)N2CCOCC2)c1C`, for which the inhibition was 0% (inactive).

As to `CCOC(=O)c1c(C)n(C)c2ccc(OC)c(NC(=O)CCN3CCSCC3)c12`, the inhibition was 2% (inactive).

Regarding `CC(=O)Nc1c(C(=O)O)[nH]c2ccccc12`, the inhibition is 0% (inactive).

On to `CCOC(=O)/C=C1\SCC(=O)N1Cc1ccc(Br)cc1`, for which the inhibition is 0% (inactive).

With `O=C(c1cccc(C(=O)N2CCN(c3ccc(F)cc3)CC2)c1)N1CCN(c2ccc(F)cc2)CC1`, the inhibition is 10% (inactive).

As for `COc1ccccc1Cn1c(-c2ccco2)nc2nc3ccccc3nc21`, the inhibition is 0% (inactive).

For `CC(=O)Nc1nc(-c2ccc(Cl)cc2)nc(C)c1C(C)=O`, the inhibition is 0% (inactive).

With `Cc1sc2nc(SCC(=O)Nc3c(C)n(C)n(-c4ccccc4)c3=O)n(C)c(=O)c2c1C`, the inhibition was 0% (inactive).

With `CCCCCC(=O)O[C@]1(C(C)=O)CC[C@H]2[C@@H]3CCC4=CC(=O)CC[C@]4(C)[C@H]3CC[C@@]21C`, the inhibition was 0% (inactive).

For `CCn1c(SCC(=O)Nc2ccc(C(C)=O)cc2)nc2ccccc21`, the inhibition is 3% (inactive).

`CCc1cc2c(NCCC(=O)O)ncnc2s1`: the inhibition is 1% (inactive).

On to `CCC1CCCCN1c1nc(-c2ccncc2)nc2ccccc12` (stereo not given), for which the inhibition was 1% (inactive).

For the compound `COc1ccc2c(C(F)(F)F)cc(=O)oc2c1C`, the inhibition is 1% (inactive).

On to `COc1ccc(-c2noc(-c3ccccc3C(=O)Nc3cccnc3)n2)cc1`, for which the inhibition is 0% (inactive).

In the case of `O=C(CCN1C(=O)c2ccccc2C1=O)OCN1C(=O)c2ccccc2C1=O`, the inhibition is 5% (inactive).
